# Bioassay records: PubChem, National Center for Advancing Translational Sciences (NCATS)
# Pf Dd2 growth: qHTS Primary assay for Inhibitors of Plasmodium falciparum Dd2 growth in vitro | P. falciparum Dd2 growth, SYBR Green, 72 h | Potency, µM (highest dose often 28.9 µM), without a hit: at the top dose activity, negative = inhibition, most hits filed as inhibitors | hit rate 4.3% among 120,000 | AID 1347417, 2020; active means well fitted inhibition curve with a large enough effect;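 further: plate controls were DMSO vehicle for no effect and reference drug for full effect; nearly all actives have a fitted effect of over 65% in size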
#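 Readout: SYBR Green fluorescence, 485 nm excitation, 535 nm emission, after ~16 h lysis at 37C. Before that, Dd2-infected red cells (2.5% hematocrit) grew 72 h with compound, 29 uM top final concentration.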
# Active calls of the source: *; i = inactive; [ ] = another dose, or the depositor's remark. Shown is part of a subset that was picked to be rich in hits. Potency means the concentration at half of the fitted maximal effect.
SMILES,Pf Dd2 growth
O=C(NC1CCCCC1)[C@@H]1C[C@@H](O)CN1C1CCN(C(=O)c2cccnc2)CC1,10.9%
CNC(=O)[C@H]1C[C@H](Oc2cccnc2)CN1C(=O)Cc1cccc(C)c1,-8.3%
CCOC(=O)C1(Cc2ccccc2C)CCCN(C(=O)c2cc[n+]([O-])cc2)C1 (centres undefined),-20.5%
CN(C)[C@@H](Cc1ccccc1)C(=O)N1CCC(N2CCC(O)CC2)CC1,-4.0%
CC(C)NC(=O)CN1CN(c2ccccc2)C2(CCN(C(=O)NCc3ccccc3)CC2)C1=O,i
CC(C)Cc1ccc(S(=O)(=O)N(C)CC2CCOCC2)cc1,-13.4%
CCCOC(=O)c1cccc(Nc2nc(C(=O)OCC)nc3ccccc23)c1,5.62µM*
O=C(O)CCCC(=O)N1Cc2ccccc2CC2(CCCCN2CC2CCCC2)C1 (centres undefined),6.9%
Cc1ncsc1C(=O)N1CC(CNC(=O)C2CCOCC2)C2(C1)CN(c1ccccc1)C2 (centres undefined),-7.4%
Cc1ccc(C(=O)NCCn2cccc2-c2nc(-c3ccc4c(c3)OCO4)no2)cc1C,-30.2%
CCC1CCCCN1CCCNC(=O)c1ccc2c(c1)N(Cc1cccc(C)c1)C(=O)c1ccccc1S2(=O)=O (centres undefined),3.98µM*
Cc1cc(C)c(CNC(=O)c2cc(-c3ccc(CN(C)C)cc3)cc3ncn(C)c23)c(=O)[nH]1,-17.9%
Cc1cc(C)cc(Nc2nc(-c3ccccc3F)no2)c1,12.6µM*
CCc1nc(CN2CCCC(CO)(CC3CC3)C2)cs1 (centres undefined),12.6µM*
COCCn1c(C)cnc1CC1CCN(C(=O)c2ccc(C)s2)CC1,-14.5%
COC(=O)c1ccc2nc(C[C@@H]3C[C@@H](C(C)C)[C@H](CNC(=O)[C@@H]4CCCC[C@@H]4C(=O)O)C=C3C)[nH]c2c1,-12.9%
CC(=O)N1CCC(N2CCC[C@H]2c2nc(-c3ccc(N4CCC(C(N)=O)CC4)nc3)no2)CC1,i
Cc1ccc(C)c(NC(=O)N2C[C@@H](F)C[C@H]2C(=O)N2CCc3ccccc3C2)c1,19.3%
CCCCOCc1cc(CN2CCN(c3cccc(Cl)c3)CC2)c(O)c2ncccc12,1µM*
COC[C@@H]1CN(c2cnccn2)C[C@H]1C(=O)NCc1c(C)n[nH]c1C,-0.5%
O=C(c1ccccc1Cl)N1CCC(N2CCCNC2=O)CC1,10.1%[44.1 µM]
COc1ccc(OCC(=O)N2CCN(C(=O)c3cccc(OC)c3OC)CC2)cc1,-0.8%
CN1CCC2(C1)CN(CC1CCOCC1)c1ccc(C(=O)NCCOc3ccccc3)cc12 (centres undefined),i
CCc1nc2c(c(-c3ccc(Cl)cc3)n1)CN(Cc1ccsc1)CC2,5.01µM*
CCc1cccc(NC(=O)CCn2ccn3nc4c(c3c2=O)CCCC4)c1,i
SMILES,Pf Dd2 growth
O=C(COc1cccc(-c2nnc3n2CCCC3)c1)NCc1ccc(F)cc1,-9.4%
Cc1cccc(NC(=O)Cn2c(=O)c(-c3noc(C)n3)c3n(c2=O)CCCCC3)c1,21.8%
CCOc1ccccc1NC(=O)NC1CCN(C(=O)N2CC3CC(C2)[C@H]2CCCC(=O)N2C3)CC1 (some centres undefined),i
Cc1c(-c2ccccc2)n(-c2ccccc2O)c2nc3c(c(=O)n(C)c(=O)n3C)n12,3.16µM*
Cc1ccc(-c2ccc3nnc(CNC(=O)C4CCCCC4)n3n2)cc1,9.5%
CCCS(=O)(=O)Nc1ccc([C@H]2OCC(=O)N(CC(=O)N(C)C)[C@@H]2CO)cc1,15.5%[44.1 µM]
O=C(NCCc1ccccc1)c1ccc2c(c1)N(Cc1ccc(F)cc1)C(=O)c1ccccc1S2,2.0%
CS(=O)(=O)N1CCC(c2nnc3n2C(C(=O)O)CC3)CC1 (centres undefined),11.7%
CCn1cc(S(=O)(=O)c2cccc(C)c2)c(=O)c2cc(F)c(N3CCN(c4ccccc4)CC3)cc21,i
Fc1ccc(Nc2c3c(nc4ccccc24)CCC3)cc1,-11.2%
O=C(NCc1ccccc1)NC[C@H]1Cn2c(-c3ccc(Cl)cc3)cnc2CO1,2.82µM*
Cc1ccc(S(=O)(=O)N(C)Cc2ccc(F)cc2)cc1,-24.1%[44.1 µM]
COCCc1nncn1C1CCN(C(=O)c2cccc(Br)c2)CC1,-16.9%
CC(C)NC(=O)C[C@@H]1O[C@H](CNS(C)(=O)=O)[C@@H](O)[C@H]1O,32.7%[44.1 µM]
CC(=O)Nc1cccc(C(=O)Nc2cccc(-c3nnc4n3CCCC4)c2)c1,-5.3%
COc1ccc(-c2ccnc3nc(CCc4ccc(OC)c(OC)c4)nn23)cc1,-11.5%
Cc1cccc(C)c1-n1ncc(C(=O)Nc2ccc3c(c2)OCO3)c1C1CCN(C(=O)OC(C)(C)C)CC1,i
CCc1cn[nH]c1C1CCCN(C(=O)c2ccc(Cn3nnnc3C)cc2)C1 (centres undefined),10.3%
